Measured values as given in PubChem BioAssay AID504340 (NMMLSC, 2011).
Values joined by “and” are separate entries in the source; they are usually repeats but may differ in a detail not shown here. Equal entries are not always repeated. A number with no mark means an inactive call. Active and inactive are the calls of the source.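 Rule for the calls: active = GFP response above 150% of the DMSO control; inconclusive = Under 70 cell events counted for a yeast strain; inactive = the rest.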

Assay: yeast TOR pathway CIT2-GFP reporter retest – flow cytometry, third cherry pick, single plex, confirmation (AID 504340);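 note: median GFP fluorescence over all cells with no mother versus daughter split; sample signal as a ratio to the plate DMSO mean so 100% equals DMSO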
Conditions: S. cerevisiae CIT2-GFP strain, 3 h, at 10 µM, active compounds read high
With `NC(=O)c1ccnc2c(O)cccc12` the GFP response vs DMSO was 101%. Work on `CS(=O)(=O)c1nc(-c2ccc(F)cc2)cc(C(F)(F)F)n1` yielded a GFP response vs DMSO of 107%. `COc1cccc2c(O)cc(=O)n(C)c12` showed a GFP response vs DMSO of 103%. `COc1cc(=O)n(C)c2c(O)cccc12` gave a GFP response vs DMSO of 92.8%. With `CCCC(=O)Nn1cnc2c(c1=O)C1(CCCCC1)Cc1ccccc1-2` the GFP response vs DMSO was 94.5%. With `CC(=O)NC(C)c1cc(Cl)c2cccnc2c1O` (centres undefined) the GFP response vs DMSO was 97.7%. For `O=C(O)c1ccc2cccnc2c1O`, the GFP response vs DMSO was 88%. With `COc1cccc2c(=O)c(C(=O)O)c[nH]c12` the GFP response vs DMSO was 99.3%. `C/C(=C\C(=O)c1ccccc1)Nc1cccc(O)c1` showed a GFP response vs DMSO of 99.3%. For `CNc1nc(C)c([N+](=O)[O-])c(Nc2ccc(OC)cc2)n1`, the GFP response vs DMSO was 97.7%. `CCN(CC)C(=O)Oc1cc(=O)n(C)c2ccccc12` gave a GFP response vs DMSO of 101%. For `CC(=O)C(Cl)C(=O)Nc1ccccc1` (centres undefined), the GFP response vs DMSO was 121%. `CCOC(=O)CS(=O)(=O)c1nc(-c2ccccc2)cc(C(F)(F)F)n1` gave a GFP response vs DMSO of 111%. Work on `COc1ccc(NC(=O)ON=C2c3ccccc3-c3ccccc32)cc1` yielded a GFP response vs DMSO of 109%. Molecule `Brc1ccc2ncnc(NCc3ccccc3)c2c1` has a GFP response vs DMSO of 112%. `CSc1nc(S(C)(=O)=O)nc2[nH]c(=O)[nH]c12` gave a GFP response vs DMSO of 106%. With `C[n+]1cccc2cccc([O-])c21` the GFP response vs DMSO was 103%. In the case of `C/C(=C\C(=O)c1ccc(Cl)cc1)Nc1ccc(Br)cc1`, the GFP response vs DMSO is reported as 104%. `Cc1ccc(C(=O)Nc2nc(-c3ccccn3)cs2)o1` gave a GFP response vs DMSO of 99.3%. In the case of `Oc1c(Br)cc(Br)c2cccnc12`, the GFP response vs DMSO is reported as 189% (active). Molecule `CC1=NNC(=O)/C1=C\c1cn(-c2ccccc2)nc1-c1ccc(F)cc1` has a GFP response vs DMSO of 124%. For `COCC(C)NC(=O)CCS(=O)(=O)c1nc(-c2ccc(OC)cc2)cc(C(F)(F)F)n1` (centres undefined), the GFP response vs DMSO was 103% and 92.8%. Molecule `Cc1cccc(C)c1Nc1ncnc(N)c1[N+](=O)[O-]` has a GFP response vs DMSO of 103%. In the case of `Cc1cccc(Nc2cc(=O)[nH]c(=O)[nH]2)c1`, the GFP response vs DMSO is reported as 94.5%. In the case of `Nc1nc(NCCOCCO)nc(Nc2cccc(F)c2)c1[N+](=O)[O-]`, the GFP response vs DMSO is reported as 96.1%. `O=c1cc(C(F)(F)F)[nH]c2c(OC(F)(F)F)cccc12` gave a GFP response vs DMSO of 107%. With `CCc1c(C)nc2c(OC)cccc2c1Cl` the GFP response vs DMSO was 97.7%. In the case of `Oc1c(I)cc(Cl)c2cccnc12`, the GFP response vs DMSO is reported as 182% (active). `COc1cc(OC)cc(C(=O)Nc2ccc(-c3nc4ccccc4o3)cc2)c1` showed a GFP response vs DMSO of 112%. In the case of `COc1ccccc1OCc1cc(C(=O)N2CCN(C)C(c3ccccc3)C2)no1` (centres undefined), the GFP response vs DMSO is reported as 103%. `O=C(O)c1ccccc1-c1ccccc1C(=O)Nc1ccc(-c2nc3cc(Cl)ccc3o2)cc1` gave a GFP response vs DMSO of 99.3%. With `Cc1ccc(C(=O)/C=C/Nc2cccc(O)c2)cc1` the GFP response vs DMSO was 109%. For `CC(=O)NCCOc1cccc2cccnc12`, the GFP response vs DMSO was 104%. `CC(=O)Nc1ccc(-c2nc3cc(Cl)ccc3o2)cc1` showed a GFP response vs DMSO of 91.2%. `Cc1cccc(Nc2cc(=O)[nH]c(=O)[nH]2)c1C` gave a GFP response vs DMSO of 96.1%. `CCCC(=O)Nn1cnc2c(c1=O)C1(CCCC1)Cc1ccccc1-2` gave a GFP response vs DMSO of 94.5%. Work on `OCCNc1ncnc2ccc(Br)cc12` yielded a GFP response vs DMSO of 109%. For `CC(C)Nc1ncnc2ccc(Br)cc12`, the GFP response vs DMSO was 96.1%. Work on `O=C(Nc1cccc2ccccc12)ON=C1CCCCC1` yielded a GFP response vs DMSO of 106%.
